Screens deposited in PubChem by National Center for Advancing Translational Sciences (NCATS).
KB-V1 MDR tox: qHTS assay for MDR1-selective chemotherapeutics: Primary screen using the drug-selected MDR subline cells KB-V1; KB-V1 MDR cells viability, CellTiter-Glo, 72 h; Potency, µM (highest dose often 46.1 µM), actives largely listed as cytotoxic; 400,000 compounds, 3.4% hits; further: on the % scale 0 is the no-effect control and ±100 the full control effect; nearly all actives have a fitted effect of over 60% in size
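KB-V1 MDR subline cells in DMEM (phenol-red free, 10% FBS) exposed to compounds in qHTS concentration series for 72 h at 37 degrees C. Viability read by CellTiter-Glo luminescence; concentration-effect curves fitted after normalization and correction.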
KB-3-1 cytotox: qHTS assay for MDR1-selective chemotherapeutics: Primary screen using the parental adenocarcinoma cell KB-3-1 | KB-3-1 viability, CellTiter-Glo ATP luminescence, 72 h | AID 1347075, 2019 | 400,000 compounds, 1.4% hits | Potency, µM (series often up to 46.1 µM), actives largely listed as cytotoxic; further: on the % scale 0 is the no-effect control and ±100 the full control effect; nearly all actives have a fitted effect of over 60% in size
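Multi-concentration cytotoxicity screen in KB-3-1 cells grown in DMEM lacking phenol red with 10% FBS. After 72 h at 37 °C with compound, ATP-dependent luminescence was recorded.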
SW480 rereplic: A quantitative high throughput screen for small molecules that induce DNA re-replication in SW480 colon adenocarcinoma cells. AID 624297, 2012. Potency, µM (doses to about 46.1 µM), without a hit: top-dose re-replication activation, usual class: activators. 340,000 compounds, 1.8% hits. SW480 DNA re-replication, Hoechst DNA content imaging, 48 h; further: % of control where 0% means no effect; nearly all actives have a fitted effect of over 55% in size
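First, 250 cells per well were seeded. Next, compound or vehicle (23 nL) was pinned in, plates sat 48 hr at 37 C. Finally Hoechst was added for 40 min before fluorescence scanning.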
PINK1 expr mod: A Quantitative High throughput Screen to Identify Chemical Modulators of PINK1 Expression; PINK1 immunofluorescence, high-content cytometry, 24 h; 410,000 compounds, 0.2% hits; Potency, µM (highest dose often 76.6 µM), for the others: at the highest dose activation (PINK1 increase), most hits filed as activators; AID 624263, 2012; active means well fitted activation curve with a large enough effect; inconclusive means small, poorly fitted or top-dose-only effect; cell line not stated here; further: % of control where 0% means no effect; nearly all actives have a fitted effect of over 65% in size
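Stable cell line, 250 cells/well, 12 h attachment; compounds pinned at 5 concentrations, 24 h; CCCP control. Fixed with nuclear dye, primary antibodies 12 h at 10 degrees C, secondary plus cell stain; laser-scanning cytometer read.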
PTAP TSG101 blk: qHTS Assay for Iinhibitors of HIV-1 Budding by Blocking the Interaction of PTAP/TSG101 | Fluorescence polarization, FITC-PTAP peptide / Tsg101 binding | Potency, µM (titrated, usually from 115 µM), inactives show at the top dose activity change, negative = inhibition, most hits filed as inhibitors | 340,000 tested, under 10 active; active means well fitted inhibition curve with a large enough effect in the main read-out, with a control signal flat, not every such curve was filed as active; inconclusive means small, poorly fitted or top-dose-only effect, or effect the other way, or a change in a side signal; inactive means no such curve, though single readings can be large or run the other way; further: % of control where 0% means no effect
Target sequence (Q99816 whole entry, looked up): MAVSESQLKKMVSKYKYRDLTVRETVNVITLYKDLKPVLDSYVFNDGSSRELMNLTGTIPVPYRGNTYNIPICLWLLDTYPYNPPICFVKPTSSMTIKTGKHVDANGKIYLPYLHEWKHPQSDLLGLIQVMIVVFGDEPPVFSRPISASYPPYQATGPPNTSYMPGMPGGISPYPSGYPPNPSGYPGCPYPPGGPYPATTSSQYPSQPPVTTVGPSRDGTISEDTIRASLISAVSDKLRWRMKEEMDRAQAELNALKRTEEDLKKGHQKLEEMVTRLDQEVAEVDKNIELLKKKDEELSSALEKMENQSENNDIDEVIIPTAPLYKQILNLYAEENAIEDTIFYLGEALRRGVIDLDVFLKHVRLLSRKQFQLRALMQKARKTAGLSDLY
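Fluorescence polarization binding of Tsg101 binding domain (10 uM final) to FITC-labeled PTAP peptide (50 nM final) in HEPES pH 7.5 buffer with NaCl, Tween 20, EDTA, TCEP. Compounds added before peptide; binding 20 min at RT.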
MCF10A rereplic: A quantitative high throughput screen for small molecules that induce DNA re-replication in MCF 10a normal breast cells | MCF 10A DNA re-replication, Hoechst nuclear intensity, 48 h | Potency, µM (doses to about 46.1 µM), for the others: at the top dose activity, positive = re-replication, actives largely listed as activators | 350,000 compounds, 2.9% hits; further: % of control where 0% means no effect; nearly all actives have a fitted effect of over 50% in size
The depositor's hits bear a star; i = inactive; ? = inconclusive; nt = no result shown; [ ] = dose if it differs, or a comment. A selection: hits, their analogues and other compounds. The true share with any hit is near 6.8%. Unless noted, the call rests on the fitted dose curve; in most records, active means well fitted curve in the direction sought with a large enough effect; inconclusive means small, poorly fitted or top-dose-only effect, or another doubt; inactive means no such curve, though single readings can be large; an effect the other way counts as inactive or inconclusive. Potency means the concentration at half of the fitted maximal effect.

SMILES | KB-V1 MDR tox | KB-3-1 cytotox | SW480 rereplic | PINK1 expr mod | PTAP TSG101 blk | MCF10A rereplic
Cc1ccc(SCc2nc(-c3ccncc3)no2)cc1 | i | i | ? | 5.3% | -6.6% | 16.4µM*
CCN(CC)S(=O)(=O)c1ccc(N2CCOCC2)c(NC(=O)c2cccc3ccccc23)c1 | i | i | 5.2% | 6.7% | 1.3% | 2.6%
Cc1cc2cc(CNC(=S)NCc3ccccc3)ccc2n1C | i | i | -2.6% | -0.7% | -1.2% | 13.0%
Cc1ccccc1NC(=O)Nc1nnc(N2CCCCCC2)s1 | i | i | nt | 0.1% | nt | nt
CC1CN(CC(=O)NCCc2ccncc2)Cc2ccccc2O1 (stereo unspecified) | nt | nt | nt | -0.4% | nt | nt
Cc1ccccc1NC(=O)CSc1cn[nH]n1 | i | i | -4.6% | 1.9% | -14.4% | ?
CC1CC(C)CN(S(=O)(=O)c2ccc(C(=O)Nc3nnc(-c4cccs4)o3)cc2)C1 (stereo unspecified) | 12.6µM* | ? | 24.6%[9.22 µM] | 1.2% | -16.5% | ?
N#CC1C(=N)Cc2ccccc2-c2ccccc21 (stereo unspecified) | 14.6µM* | ? | 16.4µM* | 6.5% | -3.2% | ?
Cc1ccc(S(=O)(=O)N(CC(=O)NC2CCCC2)c2cccc(C)c2)cc1 | 4.11µM* | i | -4.5% | -0.4% | -4.1% | -6.5%
COc1ccc(NC(=O)Cc2coc3cc(C)ccc23)cc1S(=O)(=O)N1CCOCC1 | 18.4µM* | i | 1.3% | 0.9% | 0.1% | 15.1%
Cc1ccc(S(=O)(=O)N(CCO)Cc2cc3ccc(C)c(C)c3[nH]c2=O)cc1 | 16.4µM* | i | -0.2% | -3.4%[38.3 µM] | -6.1% | 14.1%
CC(NC(=O)OCc1ccccc1)C(=O)Oc1cc2oc(=O)cc(-c3ccccc3)c2cc1Cl (stereo unspecified) | i | i | ? | 1.6% | -3.8% | 18.4µM*
COc1ccc(N(CC(=O)NCCc2ccc(C)cc2)S(=O)(=O)c2c(C)nn(C)c2C)cc1 | i | i | nt | -0.2% | nt | nt
CCn1c(COc2ccc(=O)n(-c3ccccc3)n2)nnc1SCc1ccccc1 | i | i | -0.9% | -2.2% | -2.7% | 6.4%
Cc1nn(-c2ccccc2)c(-n2cccc2)c1C(=O)NCCCN1CCN(c2ccccc2F)CC1 | i | i | nt | 0.1% | nt | nt
O=c1oc2ccccc2c(N2CCCCC2)c1CN1CCCC1 | 23.1µM* | i | -6.3% | -2.0%[38.3 µM] | -5.4% | 4.1%
CCC(Oc1ccccc1)C(=O)Nc1cc(C)on1 (stereo unspecified) | i | i | -14.9% | 0.7% | -2.5% | 10.3%
CCCCC(=O)NC(Nc1sc2c(c1C(N)=O)CCCC2)(C(=O)OCC)C(F)(F)F (stereo unspecified) | i | i | 2.91µM* | 0.7% | 0.3% | -8.9%
CC(=O)c1c(C)[nH]c(C(=O)N2CCN(c3cc(Cl)ccc3C)CC2)c1C | i | 4.61µM* | 9.2µM* | 3.2% | -2.6% | 10.3µM*
O=C(Cn1cnc2sc(-c3ccccc3)cc2c1=O)NCCc1ccccc1 | ? | i | ? | 4.2% | -0.1% | ?
COc1ccc(C)cc1NC(=O)C1CCN(S(=O)(=O)Cc2ccccc2)CC1 | i | i | nt | 6.2% | nt | nt
CC(=O)c1ccc(F)c(-c2cc(C)cc3c2OC(CNC(=O)c2ccnn2C)C3)c1 (stereo unspecified) | nt | nt | nt | -0.5% | nt | nt
